Test results: the supplement of paper PMC10849652
Of roughly 8,800 targets only a part is listed; those with a hit were picked by preference. About 0.5% of all pairs of compound and target were hits.

Assays:
Assay in all cases: log2 fold change, soluble protein after heating vs DMSO (PISA); higher = thermal stabilisation; K562 lysate, 10 uM; active = over 0.2 and 3.5 SD of the protein, either way, in both replicates (recomputed)
[1] = compound: CCCS(=O)(=O)Nc1ccc(F)c(C(=O)c2c[nH]c3ncc(-c4ccc(Cl)cc4)cc23)c1F [vemurafenib]
Outline: (§1)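 Dounce homogenisation of K562 pellets in PBS pH 7.4 with 1 mM MgCl2 produced a crude extract, used at 1 mg/mL protein. Exposure to 10 μM compound lasted 30 min, and aliquots were then heated for 3 min across 48°C-58°C, pooled and brought to 0.5% NP-40 at 4°C. The supernatant after 21,000xg for 90 min was quantified by TMTpro 16plex LC-MS/MS with channel sums equalised. Duplicate values are given as log-two fold change in thermal stability relative to solvent controls.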

[2] = compound: CCCS(=O)(=O)Nc1ccc(F)c(C(=O)c2c[nH]c3ncc(Cl)cc23)c1F
Outline: as §1

[3] = compound: CCN(CCCOc1ccc2c(Nc3cc(CC(=O)Nc4cccc(F)c4)[nH]n3)ncnc2c1)CCOP(=O)(O)O [barasertib]
Outline: as §1

[4] = compound: CC[C@@H]1C(=O)N(C)c2cnc(Nc3ccc(C(=O)NC4CCN(C)CC4)cc3OC)nc2N1C1CCCC1
Outline: as §1

[5] = compound: CC[C@@H]1C(=O)N(C)c2cnc(Nc3ccc(C(=O)N[C@H]4CC[C@H](N5CCN(CC6CC6)CC5)CC4)cc3OC)nc2N1C(C)C [volasertib]
Outline: as §1

[6] = compound: CCn1c(C(=O)N(C2CC2)C2CC2)cc2c3c(ncn3C)c(Nc3cc(C)n(C)n3)nc21
Outline: as §1

[7] = compound: CCn1cc(-c2ccnc3[nH]c(-c4cccc(CN(C)C)c4)cc23)c(-c2ccc(NC(=O)N(C)C)cc2)n1
Outline: as §1

[8] = compound: CN1CCC(CNc2ccc3ncc(-c4cccc(OC(F)(F)F)c4)n3n2)CC1
Outline: as §1

[9] = compound: CN1CCN(CCOc2cc(OC3CCOCC3)c3c(Nc4c(Cl)ccc5c4OCO5)ncnc3c2)CC1 [saracatinib]
Outline: as §1

[10] = compound: CN1CCN(c2nc(C3=C(c4c[nH]c5ccccc45)C(=O)NC3=O)c3ccccc3n2)CC1 [sotrastaurin]
Outline: as §1

Measured: log2 fold change

ABCF2 isoform 2 (UniProt Q9UG63)
UniProt Q9UG63, sequence (Q9UG63 whole entry, looked up): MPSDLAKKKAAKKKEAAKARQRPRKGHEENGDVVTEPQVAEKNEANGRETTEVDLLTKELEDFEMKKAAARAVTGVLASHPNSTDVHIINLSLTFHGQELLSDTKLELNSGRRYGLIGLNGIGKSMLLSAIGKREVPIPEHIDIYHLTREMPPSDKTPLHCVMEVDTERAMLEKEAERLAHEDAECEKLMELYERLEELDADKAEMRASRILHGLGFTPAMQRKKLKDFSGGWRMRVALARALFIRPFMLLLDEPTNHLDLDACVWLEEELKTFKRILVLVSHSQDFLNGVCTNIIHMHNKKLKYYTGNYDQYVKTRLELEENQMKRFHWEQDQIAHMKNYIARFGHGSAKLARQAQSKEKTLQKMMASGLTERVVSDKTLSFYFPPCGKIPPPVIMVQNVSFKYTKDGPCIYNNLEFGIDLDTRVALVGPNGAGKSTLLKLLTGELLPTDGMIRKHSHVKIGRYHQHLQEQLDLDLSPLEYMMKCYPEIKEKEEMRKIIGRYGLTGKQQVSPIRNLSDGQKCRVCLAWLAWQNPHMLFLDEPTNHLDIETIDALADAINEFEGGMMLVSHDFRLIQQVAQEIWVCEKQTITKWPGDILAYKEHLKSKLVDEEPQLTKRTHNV
inactive: [1] 0.017 | [2] 0.002 | [3] -0.014 | [4] -0.072 | [5] -0.045 | [6] 0.026 | [7] -0.008 | [8] -0.026 | [9] 0 | [10] 0.036

ACACB (UniProt O00763)
UniProt O00763, sequence (O00763 whole entry, looked up): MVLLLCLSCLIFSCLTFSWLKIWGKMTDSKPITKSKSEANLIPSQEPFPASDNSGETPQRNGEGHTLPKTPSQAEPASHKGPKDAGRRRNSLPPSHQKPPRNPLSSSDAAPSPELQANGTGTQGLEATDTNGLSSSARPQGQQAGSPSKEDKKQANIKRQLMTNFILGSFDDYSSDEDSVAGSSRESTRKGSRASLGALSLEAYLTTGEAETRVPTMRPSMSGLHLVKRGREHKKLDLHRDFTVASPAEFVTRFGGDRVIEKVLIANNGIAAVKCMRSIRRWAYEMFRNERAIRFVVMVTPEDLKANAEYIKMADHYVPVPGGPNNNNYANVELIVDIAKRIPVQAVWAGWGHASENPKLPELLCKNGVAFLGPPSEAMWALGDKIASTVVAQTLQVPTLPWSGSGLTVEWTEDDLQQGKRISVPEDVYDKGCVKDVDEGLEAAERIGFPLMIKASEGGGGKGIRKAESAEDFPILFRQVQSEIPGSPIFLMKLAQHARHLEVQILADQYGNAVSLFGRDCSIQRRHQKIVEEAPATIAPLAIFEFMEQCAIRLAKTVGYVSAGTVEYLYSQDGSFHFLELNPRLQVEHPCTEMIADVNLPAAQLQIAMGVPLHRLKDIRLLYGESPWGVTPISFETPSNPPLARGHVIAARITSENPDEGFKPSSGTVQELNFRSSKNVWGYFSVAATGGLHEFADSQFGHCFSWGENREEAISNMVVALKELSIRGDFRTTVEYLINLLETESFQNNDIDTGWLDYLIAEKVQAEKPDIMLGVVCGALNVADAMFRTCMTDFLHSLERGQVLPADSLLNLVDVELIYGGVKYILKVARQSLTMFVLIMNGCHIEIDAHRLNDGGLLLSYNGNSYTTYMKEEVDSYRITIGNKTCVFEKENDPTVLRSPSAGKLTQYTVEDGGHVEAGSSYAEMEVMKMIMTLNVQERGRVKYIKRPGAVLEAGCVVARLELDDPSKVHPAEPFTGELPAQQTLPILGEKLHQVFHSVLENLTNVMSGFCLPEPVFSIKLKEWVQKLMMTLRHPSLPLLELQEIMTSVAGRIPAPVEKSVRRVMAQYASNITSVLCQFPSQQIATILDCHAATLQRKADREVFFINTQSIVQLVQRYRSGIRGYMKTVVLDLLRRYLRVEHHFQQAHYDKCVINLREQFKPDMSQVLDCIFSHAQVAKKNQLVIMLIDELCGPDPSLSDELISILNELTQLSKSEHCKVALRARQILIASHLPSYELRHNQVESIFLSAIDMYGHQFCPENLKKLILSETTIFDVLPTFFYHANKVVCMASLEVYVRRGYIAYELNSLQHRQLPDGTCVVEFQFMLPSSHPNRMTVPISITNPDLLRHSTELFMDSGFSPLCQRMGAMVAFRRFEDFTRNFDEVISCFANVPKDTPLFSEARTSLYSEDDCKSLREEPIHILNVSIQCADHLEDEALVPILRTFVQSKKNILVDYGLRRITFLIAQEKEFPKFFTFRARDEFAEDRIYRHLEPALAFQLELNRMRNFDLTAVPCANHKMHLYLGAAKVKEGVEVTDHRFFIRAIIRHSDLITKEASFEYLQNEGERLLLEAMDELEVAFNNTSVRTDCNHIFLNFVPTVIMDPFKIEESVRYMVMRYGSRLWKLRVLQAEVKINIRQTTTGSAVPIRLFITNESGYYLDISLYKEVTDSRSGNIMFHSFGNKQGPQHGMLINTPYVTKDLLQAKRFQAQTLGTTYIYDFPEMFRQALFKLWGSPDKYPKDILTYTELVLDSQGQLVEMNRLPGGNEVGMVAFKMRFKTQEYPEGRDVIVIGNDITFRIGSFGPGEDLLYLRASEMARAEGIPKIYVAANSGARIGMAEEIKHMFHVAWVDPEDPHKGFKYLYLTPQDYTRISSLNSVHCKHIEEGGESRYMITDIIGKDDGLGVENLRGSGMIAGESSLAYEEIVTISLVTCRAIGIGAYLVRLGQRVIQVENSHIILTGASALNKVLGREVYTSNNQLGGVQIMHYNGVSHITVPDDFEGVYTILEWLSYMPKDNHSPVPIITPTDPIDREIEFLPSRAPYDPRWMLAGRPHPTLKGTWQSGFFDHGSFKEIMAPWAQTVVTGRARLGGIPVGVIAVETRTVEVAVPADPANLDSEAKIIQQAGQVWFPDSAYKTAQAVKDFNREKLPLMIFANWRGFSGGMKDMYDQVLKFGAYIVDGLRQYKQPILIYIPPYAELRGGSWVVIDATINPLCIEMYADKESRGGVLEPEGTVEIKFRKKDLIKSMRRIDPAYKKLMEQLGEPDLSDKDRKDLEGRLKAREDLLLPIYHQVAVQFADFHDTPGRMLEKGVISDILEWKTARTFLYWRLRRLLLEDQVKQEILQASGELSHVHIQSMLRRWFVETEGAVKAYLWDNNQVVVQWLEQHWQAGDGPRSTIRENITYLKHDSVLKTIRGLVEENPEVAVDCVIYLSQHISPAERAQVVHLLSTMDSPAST
inactive: [1] 0.012 | [2] 0.028 | [3] 0.024 | [4] -0.113 | [5] -0.11 | [6] 0.038 | [7] -0.14 | [8] 0.027 | [9] 0.018 | [10] 0.037

ABHD17B (UniProt Q5VST6)
UniProt Q5VST6, sequence (Q5VST6 whole entry, looked up): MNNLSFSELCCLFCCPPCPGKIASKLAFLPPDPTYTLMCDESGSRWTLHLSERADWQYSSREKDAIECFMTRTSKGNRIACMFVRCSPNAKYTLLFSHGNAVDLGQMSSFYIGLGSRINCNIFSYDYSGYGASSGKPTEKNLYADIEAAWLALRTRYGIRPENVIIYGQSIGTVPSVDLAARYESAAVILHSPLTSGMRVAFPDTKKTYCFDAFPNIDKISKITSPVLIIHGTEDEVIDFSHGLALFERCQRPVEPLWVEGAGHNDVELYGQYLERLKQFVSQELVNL
inactive: [1] 0.051 | [2] -0.002 | [3] -0.073 | [4] 0.234 | [5] 0.094 | [6] -0.034 | [7] 0.08 | [8] 0.054 | [9] 0.092 | [10] -0.002

AP4B1 (UniProt Q9Y6B7)
UniProt Q9Y6B7, sequence (Q9Y6B7 whole entry, looked up): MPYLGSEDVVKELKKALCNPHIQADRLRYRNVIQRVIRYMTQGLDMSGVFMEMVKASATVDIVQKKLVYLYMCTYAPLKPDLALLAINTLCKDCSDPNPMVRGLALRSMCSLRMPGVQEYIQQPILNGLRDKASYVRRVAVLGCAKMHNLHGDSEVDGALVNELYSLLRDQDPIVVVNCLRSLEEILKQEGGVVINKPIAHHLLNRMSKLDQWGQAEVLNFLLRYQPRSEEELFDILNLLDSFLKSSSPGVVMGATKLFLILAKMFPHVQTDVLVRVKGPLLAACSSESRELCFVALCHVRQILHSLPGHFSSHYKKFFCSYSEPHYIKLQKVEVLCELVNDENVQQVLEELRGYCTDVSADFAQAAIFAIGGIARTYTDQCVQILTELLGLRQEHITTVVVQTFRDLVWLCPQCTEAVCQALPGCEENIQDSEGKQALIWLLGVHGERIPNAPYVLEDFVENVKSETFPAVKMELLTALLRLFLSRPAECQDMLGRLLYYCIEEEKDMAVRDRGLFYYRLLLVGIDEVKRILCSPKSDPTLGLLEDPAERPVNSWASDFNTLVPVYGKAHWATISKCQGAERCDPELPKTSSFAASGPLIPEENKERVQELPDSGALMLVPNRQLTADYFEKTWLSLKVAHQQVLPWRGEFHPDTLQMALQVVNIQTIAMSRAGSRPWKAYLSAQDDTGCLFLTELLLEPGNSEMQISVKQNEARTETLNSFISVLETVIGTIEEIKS
inactive: [1] 0.026 | [2] 0.087 | [3] 0.028 | [4] -0.01 | [5] -0.009 | [6] 0.011 | [7] -0.035 | [8] 0.02 | [9] 0.042 | [10] -0.027

ABHD12 isoform 2 (UniProt Q8N2K0)
UniProt Q8N2K0, sequence (Q8N2K0 whole entry, looked up): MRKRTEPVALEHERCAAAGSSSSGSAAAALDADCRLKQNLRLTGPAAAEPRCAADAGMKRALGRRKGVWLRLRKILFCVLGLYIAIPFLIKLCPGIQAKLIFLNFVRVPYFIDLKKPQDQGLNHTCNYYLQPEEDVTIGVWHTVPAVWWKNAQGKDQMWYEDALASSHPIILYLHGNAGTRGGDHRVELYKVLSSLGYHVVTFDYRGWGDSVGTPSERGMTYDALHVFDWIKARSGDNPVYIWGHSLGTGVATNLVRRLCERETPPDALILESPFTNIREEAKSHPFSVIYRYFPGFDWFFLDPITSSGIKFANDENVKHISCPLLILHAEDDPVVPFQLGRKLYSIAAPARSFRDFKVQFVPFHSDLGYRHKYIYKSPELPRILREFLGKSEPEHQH
inactive: [1] -0.049 | [2] 0.077 | [3] -0.015 | [4] 0.034 | [5] 0.006 | [6] -0.055 | [7] 0.119 | [8] -0.111 | [9] -0.039 | [10] 0.018

AKAP11 (UniProt Q9UKA4)
inactive: [1] -0.272 | [2] -0.029 | [3] 0.082 | [4] 0.051 | [5] 0.038 | [6] -0.055 | [7] 0.044 | [8] -0.024 | [9] 0.028 | [10] -0.103

AK2 (UniProt P54819)
inactive: [1] 0.014 | [2] 0.062 | [3] -0.013 | [4] 0.029 | [5] 0.013 | [6] -0.009 | [7] 0.119 | [8] -0.008 | [9] -0.015 | [10] -0.038
